# Assay results published in PubChem BioAssay (NCI).
# Compounds without any hit were thinned out: in the full panel of roughly 79,000, 15% have a hit. A number with no mark means an inactive call. Active and inactive are the calls of the source. Rule as the data show it: active = growth inhibition above about 70%; inactive = the rest.
# Legend:
# [1] = NCI Yeast Anticancer Drug Screen. Data for the rad52 strain (AID 147);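 also: 0% = growth of vehicle-treated control cultures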; details: S. cerevisiae rad52 mutant growth inhibition, active compounds read high
# Outline: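 Inhibition of yeast growth, referenced to vehicle controls, was the measured output for a strain with defective DNA damage repair.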
# [2] = NCI Yeast Anticancer Drug Screen. Data for the wt1 strain (AID 149);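 also: 0% = growth of vehicle-treated wt1 cultures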; details: S. cerevisiae wt1 strain (SPY 50644) growth inhibition, active compounds read high
# Outline: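 Measured: growth of wt1 yeast under compound versus vehicle treatment, reported as inhibition.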
# [3] = NCI Yeast Anticancer Drug Screen. Data for the rad50EPP+ strain (AID 151);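 also: 0% = growth of vehicle-treated control cultures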; details: S. cerevisiae rad50 mutant strain, active compounds read high
# Outline: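 Genetically defined yeast (rad50EPP+, DNA damage repair alteration) is grown with compound, and inhibition of growth is expressed relative to vehicle-treated controls.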
# [4] = NCI Yeast Anticancer Drug Screen. Data for the mgt1 strain (AID 153); details: S. cerevisiae mgt1 mutant growth inhibition, active compounds read high
# Outline: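 In the mgt1 strain, test compounds were added and growth inhibition was determined relative to vehicle-treated controls.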
# [5] = NCI Yeast Anticancer Drug Screen. Data for the rad50 strain (AID 155);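 also: 0% = growth of vehicle-only cultures of the same strain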; details: S. cerevisiae rad50 strain growth inhibition, active compounds read high
# Outline: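 Growth of the mutant yeast was measured after compound exposure and referenced to vehicle-treated cultures.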
# [6] = NCI Yeast Anticancer Drug Screen. Data for the mec2-1 strain (AID 157); details: S. cerevisiae mec2-1 strain, active compounds read high
# Outline: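 Each compound was tested on mec2-1 yeast, a strain altered in DNA damage repair or cell cycle control. Growth inhibition is reported relative to vehicle.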
# [7] = NCI Yeast Anticancer Drug Screen. Data for the rad14 strain (AID 159);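 also: 0% = growth of vehicle-treated control cultures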; details: S. cerevisiae rad14 strain growth inhibition, active compounds read high
# Outline: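 Here, inhibition of yeast growth was measured after compound exposure, using a strain with a genetic defect in DNA damage repair and vehicle-treated cultures as the reference.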
# [8] = NCI Yeast Anticancer Drug Screen. Data for the sgs1 mgt1 strain (AID 161);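 also: 0% = growth of cultures given vehicle only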; details: S. cerevisiae sgs1 mgt1 strain, active compounds read high
# Outline: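 Mutant yeast exposed to compound; growth scored against vehicle-only wells.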
# [9] = NCI Yeast Anticancer Drug Screen. Data for the CLN2oe strain (AID 163);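 also: 0% = growth of vehicle-only control cultures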; details: S. cerevisiae CLN2oe strain, active compounds read high
# Outline: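 First, the altered yeast strain was treated with each compound; second, its growth was measured; finally, inhibition was derived by comparison with vehicle controls.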
# [10] = NCI Yeast Anticancer Drug Screen. Data for the bub3 strain (AID 167); details: S. cerevisiae bub3 mutant strain, active compounds read high
# Outline: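 Whole-cell yeast assay. The mutant strain was incubated with compounds, and growth inhibition was determined by comparison with vehicle-treated cells.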
# [11] = NCI Yeast Anticancer Drug Screen. Data for the wt2 strain (AID 169);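 also: 0% = growth of vehicle-treated yeast cultures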; details: S. cerevisiae wt2 strain growth inhibition, active compounds read high
# Outline: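 The panel's yeast strains carry defined changes in DNA repair or cell cycle genes. Each strain is grown with compound, and growth loss is scored relative to vehicle.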
# [12] = NCI Yeast Anticancer Drug Screen. Data for the mlh1 strain (AID 171);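 also: 0% = growth of vehicle-treated control cultures of the same strain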; details: S. cerevisiae mlh1 strain growth inhibition, active compounds read high
# Outline: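 Inhibition values reflect reduced yeast growth in the presence of compound, referenced to vehicle controls, using a strain chosen for its alteration in DNA repair or cell cycle control.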
# [13] = NCI Yeast Anticancer Drug Screen. Data for the sgs1 strain (AID 173);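 also: 0% = growth of vehicle-only control cultures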; details: S. cerevisiae sgs1 mutant, active compounds read high
# Outline: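 Vehicle-treated cultures served as reference for growth inhibition of a yeast strain altered in DNA damage repair or cell cycle control after compound exposure.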
# [14] = NCI Yeast Anticancer Drug Screen. Data for the mlh1 rad18 strain (AID 175); details: S. cerevisiae mlh1 rad18 strain growth inhibition, active compounds read high
# Outline: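 Inhibition values reflect reduced growth of mutant yeast versus vehicle-treated controls following compound exposure; the mutations affect DNA damage repair.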
# [15] = NCI Yeast Anticancer Drug Screen. Data for the cln2 rad14 strain (AID 165);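 also: 0% = growth equal to vehicle treated cultures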; details: S. cerevisiae cln2 rad14 strain, active compounds read high
# Outline: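 Test compounds were added to cln2 rad14 yeast cultures; inhibition of growth was then determined by comparison with vehicle treatment.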
# [16] = NCI Yeast Anticancer Drug Screen. Data for the rad18 strain (AID 177); details: S. cerevisiae rad18 mutant growth inhibition, active compounds read high
# Outline: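 Steps: expose repair-mutant yeast to compound; measure growth; express as inhibition relative to vehicle control.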
# [17] = at 5.0 µM (retest, dose inferred, filed as 0.5)
# [18] = at 50.0 µM (retest, dose inferred, filed as 5.0)
smiles,measurement,setting,value
Cc1cc(C)c(N2C(=O)CC(Sc3ccccc3N)C2=O)c(C)c1 (stereo not drawn),growth inhibition,[1]; at 1.2 µM,-27%
same,growth inhibition,[1]; at 3.7 µM,-20%
same,growth inhibition,[1]; at 11.0 µM,-31%
same,growth inhibition,[1]; at 33.0 µM,-14%
same,growth inhibition,[1]; at 100.0 µM,-22%
same,growth inhibition,[2]; at 1.2 µM,-53%
same,growth inhibition,[2]; at 3.7 µM,-52%
same,growth inhibition,[2]; at 11.0 µM,-58%
same,growth inhibition,[2]; at 33.0 µM,-62%
same,growth inhibition,[2]; at 100.0 µM,-45%
same,growth inhibition,[3]; at 1.2 µM,-15%
same,growth inhibition,[3]; at 3.7 µM,-13%
same,growth inhibition,[3]; at 11.0 µM,-16%
same,growth inhibition,[3]; at 33.0 µM,-11%
same,growth inhibition,[3]; at 100.0 µM,1%
same,growth inhibition,[4]; at 1.2 µM,-57%
same,growth inhibition,[4]; at 3.7 µM,-57%
same,growth inhibition,[4]; at 11.0 µM,-57%
same,growth inhibition,[4]; at 33.0 µM,-38%
same,growth inhibition,[4]; at 100.0 µM,-21%
same,growth inhibition,[5]; at 1.2 µM,-34%
same,growth inhibition,[5]; at 3.7 µM,-30%
same,growth inhibition,[5]; [17],37%
same,growth inhibition,[5]; at 11.0 µM,-33%
same,growth inhibition,[5]; at 33.0 µM,-42%
same,growth inhibition,[5]; [18],41%
same,growth inhibition,[5]; at 50.0 µM,30.1%
same,growth inhibition,[5]; at 100.0 µM,-27%
same,growth inhibition,[6]; at 1.2 µM,-42%
same,growth inhibition,[6]; at 3.7 µM,-44%
same,growth inhibition,[6]; [17],45%
same,growth inhibition,[6]; at 11.0 µM,-45%
same,growth inhibition,[6]; at 33.0 µM,-36%
same,growth inhibition,[6]; [18],48%
same,growth inhibition,[6]; at 50.0 µM,48.5%
same,growth inhibition,[6]; at 100.0 µM,-24%
same,growth inhibition,[7]; at 1.2 µM,-59%
same,growth inhibition,[7]; at 3.7 µM,-53%
same,growth inhibition,[7]; at 11.0 µM,-53%
same,growth inhibition,[7]; at 33.0 µM,-56%
same,growth inhibition,[7]; at 100.0 µM,-45%
same,growth inhibition,[8]; [17],0%
same,growth inhibition,[8]; [18],91% (active)
same,growth inhibition,[8]; at 50.0 µM,42.9%
same,growth inhibition,[9]; at 1.2 µM,-16%
same,growth inhibition,[9]; at 3.7 µM,-11%
same,growth inhibition,[9]; at 11.0 µM,-2%
same,growth inhibition,[9]; at 33.0 µM,14%
same,growth inhibition,[9]; at 100.0 µM,-2%
same,growth inhibition,[10]; at 1.2 µM,-48%
same,growth inhibition,[10]; at 3.7 µM,-43%
same,growth inhibition,[10]; [17],-26%
same,growth inhibition,[10]; at 11.0 µM,-51%
same,growth inhibition,[10]; at 33.0 µM,-48%
same,growth inhibition,[10]; [18],91% (active)
same,growth inhibition,[10]; at 50.0 µM,51.6%
same,growth inhibition,[10]; at 100.0 µM,-51%
same,growth inhibition,[11]; at 1.2 µM,-14%
same,growth inhibition,[11]; at 3.7 µM,-19%
same,growth inhibition,[11]; at 11.0 µM,-1%
same,growth inhibition,[11]; at 33.0 µM,-8%
same,growth inhibition,[11]; at 100.0 µM,19%
same,growth inhibition,[12]; at 1.2 µM,-33%
same,growth inhibition,[12]; at 3.7 µM,-27%
same,growth inhibition,[12]; at 11.0 µM,-27%
same,growth inhibition,[12]; at 33.0 µM,-23%
same,growth inhibition,[12]; at 100.0 µM,1%
same,growth inhibition,[13]; at 1.2 µM,-37%
same,growth inhibition,[13]; at 3.7 µM,-41%
same,growth inhibition,[13]; at 11.0 µM,-34%
same,growth inhibition,[13]; at 33.0 µM,-28%
same,growth inhibition,[13]; at 100.0 µM,-21%
same,growth inhibition,[14]; [17],24%
same,growth inhibition,[14]; [18],44%
same,growth inhibition,[14]; at 50.0 µM,34.3%
COc1ccc(N)c2c1C(=O)c1ccccc1C2=O,growth inhibition,[1]; at 1.2 µM,6%
same,growth inhibition,[1]; at 3.7 µM,11%
same,growth inhibition,[1]; at 11.0 µM,46%
same,growth inhibition,[1]; at 33.0 µM,90% (active)
same,growth inhibition,[1]; at 100.0 µM,96% (active)
same,growth inhibition,[2]; at 1.2 µM,0%
same,growth inhibition,[2]; at 3.7 µM,11%
same,growth inhibition,[2]; at 11.0 µM,14%
same,growth inhibition,[2]; at 33.0 µM,47%
same,growth inhibition,[2]; at 100.0 µM,94% (active)
same,growth inhibition,[3]; at 1.2 µM,9%
same,growth inhibition,[3]; at 3.7 µM,26%
same,growth inhibition,[3]; at 11.0 µM,59%
same,growth inhibition,[3]; at 33.0 µM,93% (active)
same,growth inhibition,[3]; at 100.0 µM,97% (active)
same,growth inhibition,[4]; at 1.2 µM,3%
same,growth inhibition,[4]; at 3.7 µM,-3%
same,growth inhibition,[4]; at 11.0 µM,8%
same,growth inhibition,[4]; at 33.0 µM,39%
same,growth inhibition,[4]; at 100.0 µM,93% (active)
same,growth inhibition,[5]; at 1.2 µM,7%
same,growth inhibition,[5]; at 3.7 µM,8%
same,growth inhibition,[5]; [17],30%
same,growth inhibition,[5]; at 11.0 µM,35%
same,growth inhibition,[5]; at 33.0 µM,89% (active)
same,growth inhibition,[5]; [18],39%
same,growth inhibition,[5]; at 50.0 µM,60.2%
same,growth inhibition,[5]; at 100.0 µM,96% (active)
same,growth inhibition,[6]; at 1.2 µM,-9%
same,growth inhibition,[6]; at 3.7 µM,0%
same,growth inhibition,[6]; [17],47%
same,growth inhibition,[6]; at 11.0 µM,12%
same,growth inhibition,[6]; at 33.0 µM,40%
same,growth inhibition,[6]; [18],56%
same,growth inhibition,[6]; at 50.0 µM,32.1%
same,growth inhibition,[6]; at 100.0 µM,81% (active)
same,growth inhibition,[7]; at 1.2 µM,-6%
same,growth inhibition,[7]; at 3.7 µM,-23%
same,growth inhibition,[7]; at 11.0 µM,2%
same,growth inhibition,[7]; at 33.0 µM,29%
same,growth inhibition,[7]; at 100.0 µM,93% (active)
same,growth inhibition,[8]; [17],-15%
same,growth inhibition,[8]; [18],79% (active)
same,growth inhibition,[8]; at 50.0 µM,62.5%
same,growth inhibition,[9]; at 1.2 µM,-2%
same,growth inhibition,[9]; at 3.7 µM,6%
same,growth inhibition,[9]; at 11.0 µM,17%
same,growth inhibition,[9]; at 33.0 µM,34%
same,growth inhibition,[9]; at 100.0 µM,89% (active)
same,growth inhibition,[15]; [17],62%
same,growth inhibition,[15]; [18],71% (active)
same,growth inhibition,[15]; at 50.0 µM,32.5%
same,growth inhibition,[10]; at 1.2 µM,-25%
same,growth inhibition,[10]; at 3.7 µM,-24%
same,growth inhibition,[10]; [17],41%
same,growth inhibition,[10]; at 11.0 µM,-32%
same,growth inhibition,[10]; at 33.0 µM,19%
same,growth inhibition,[10]; [18],72% (active)
same,growth inhibition,[10]; at 50.0 µM,49%
same,growth inhibition,[10]; at 100.0 µM,93% (active)
same,growth inhibition,[11]; at 1.2 µM,-11%
same,growth inhibition,[11]; at 3.7 µM,-11%
same,growth inhibition,[11]; at 11.0 µM,-6%
same,growth inhibition,[11]; at 33.0 µM,42%
same,growth inhibition,[11]; at 100.0 µM,93% (active)
same,growth inhibition,[12]; at 1.2 µM,-5%
same,growth inhibition,[12]; at 3.7 µM,-9%
same,growth inhibition,[12]; at 11.0 µM,1%
same,growth inhibition,[12]; at 33.0 µM,46%
same,growth inhibition,[12]; at 100.0 µM,94% (active)
same,growth inhibition,[14]; [17],27%
same,growth inhibition,[14]; [18],40%
same,growth inhibition,[14]; at 50.0 µM,77.5% (active)
same,growth inhibition,[16]; at 1.2 µM,-20%
same,growth inhibition,[16]; at 3.7 µM,-12%
same,growth inhibition,[16]; at 11.0 µM,-10%
same,growth inhibition,[16]; at 33.0 µM,54%
same,growth inhibition,[16]; at 100.0 µM,93% (active)
